HTR5A inv ag – HTR5A inverse agonism, opioid heterodimer counter-screen. P47898. HTR5A cell line, luminescence. actives 0.083% (n = 340,000). inhibition, % at 9.3 µM; in the data active = inhibition mostly above about 23%, no sharp cut-off; inactive = mostly below about 18%
Target sequence (P47898 whole entry, looked up): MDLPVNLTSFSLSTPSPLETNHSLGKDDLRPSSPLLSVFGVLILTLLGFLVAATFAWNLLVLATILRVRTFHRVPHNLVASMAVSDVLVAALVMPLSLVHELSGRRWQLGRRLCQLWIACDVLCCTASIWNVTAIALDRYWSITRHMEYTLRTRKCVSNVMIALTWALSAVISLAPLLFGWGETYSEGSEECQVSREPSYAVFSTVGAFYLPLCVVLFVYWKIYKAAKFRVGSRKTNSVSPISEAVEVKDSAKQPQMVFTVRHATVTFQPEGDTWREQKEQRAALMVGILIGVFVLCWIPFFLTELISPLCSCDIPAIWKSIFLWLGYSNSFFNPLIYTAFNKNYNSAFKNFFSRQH
MOR-DOR inv ag-1 – inverse agonists of human mu-delta opioid receptor heterodimerization; cell-based MOR-DOR heterodimer luminescence, inverse agonism; P35372+P41143; AID 504357; inhibition, % at 9.3 µM; actives 0.21% (n = 340,000); in the data active = inhibition above about 22%, passing the limit was not always enough
HTR5A ag ctr – counter-screen for OPRM1-OPRD1 agonists: human HTR5A agonism | AID 504692 | activation, % at 9.3 µM | HTR5A agonist assay, luminescence, cell-based | actives 0.61% (n = 340,000); in the data active = activation mostly above about 9.5%, no sharp cut-off; inactive = mostly below about 7.6%
MOR-DOR ag – OPRM1-OPRD1 heterodimerization agonism | cells, luminescence | P35372+P41143 | actives 0.3% (n = 340,000) | AID 504326 | activation, % at 9.3 µM; in the data active = activation above about 18%
MOR-DOR inv ag-2 – counter-screen for HTR5A inverse agonists: OPRM1-OPRD1 heterodimerization inverse agonism | inhibition, % at 9.3 µM | 190 tested, under 10 active | shares compounds with HTR5A inv ag | U2OS counter-screen cells, complementation luminescence
HTR5A inv confrm – confirmation of human HTR5A inverse agonists; shares compounds with HTR5A inv ag; HTR5A-expressing cells, inverse agonism, luminescence; inhibition, % at 9.3 µM; 190 tested, under 10 active; AID 504916
Numbers stand for hits; - = inactive; . = no result shown. An excerpt weighted towards active compounds, which were near 1.1% of everything screened. Unless noted, no rule for the calls is given here.

SMILES	HTR5A inv ag	MOR-DOR inv ag-1	HTR5A ag ctr	MOR-DOR ag	MOR-DOR inv ag-2	HTR5A inv confrm
CCCCn1c(N)c(N(CCC(C)C)C(=O)c2ccc3ccccc3c2)c(=O)[nH]c1=O	-	-	-	-	.	.
CCOC(=O)C1CCN(C(=O)CN2C(=O)NC3(CCCCC3)C2=O)CC1	-	-	-	-	.	.
Cc1ccc(NC(=S)N/N=C2\CC(C)(C)Oc3ccc(O)cc32)cc1	-	-	-	-	.	.
O=C1Nc2c(Br)cccc2C1=O	-	-	-	-	.	.
C=CCSc1nnc(CC(OC)OC)n1-c1ccccc1	39	-	-	-	-	-
COc1cccc(CNCc2ccccc2Br)c1OC	36	-	-	-	-	-
O=C(NCCCN1CCCC1=O)c1ccc2c(c1)NC(=O)C(N1CCOCC1)S2 (configuration not stated)	-	-	-	-	.	.
CCn1c(SCC(=O)Nc2cccnc2Cl)nnc1-c1ccccc1	-	-	-	-	.	.
O=C(CCCCCN1C(=O)c2cccc3cccc(c23)C1=O)NCCCO	32	-	-	-	-	-
CCN(CC)c1ccc2nc3ccccc3[n+](CC)c2c1	34	-	-	-	-	-
CCSc1nnc(NC(=O)c2cccc3ccccc23)s1	-	-	-	-	.	.
COc1cc(/C=C2/SC(=S)N(CC3CCCO3)C2=O)ccc1O (configuration not stated)	44	-	-	-	-	-
CCOc1cccc(/C=C/c2ccc3cccc(O)c3n2)c1OC	53	-	-	-	-	-
CCCOc1cccc(C(=O)N/N=C/c2ccoc2)c1	45	-	-	-	-	-
COc1cccc(/C=N/Nc2nc(Nc3ccccc3)nc(-n3nc(C)cc3C)n2)c1O	40.0	-	-	-	-	-
O=C(NN1C(=O)/C(=C/c2ccc(O)c(O)c2)SC1=S)c1ccccc1	31	-	-	-	-	-
O=C(Nc1ccnc(-c2ccncc2)n1)c1ccc(F)cc1	-	-	-	-	.	.
O=C(Nc1ccc(Oc2cccc(C(F)(F)F)c2)nc1)c1ccco1	-	-	-	-	.	.
COc1ccc(OC)c(S(=O)(=O)Nc2ccccc2C(=O)N2CCCCC2)c1	45	-	-	-	-	-
Cn1nc(OCCOc2ccccc2)ccc1=O	40	-	-	-	-	-
C=C(C)CSc1nc(C)c(Cc2ccccc2)c(=O)[nH]1	-	-	-	-	.	.
CCN(CC(=O)Nc1ccc2c(c1)OCCO2)C(=O)c1cc(Cl)nc2ccccc12	33	-	-	-	-	-
CSc1ccc(NC(=O)NCc2ccccc2)cc1	31	-	-	-	-	-
O=C1/C(=C/c2ccccc2)N=C(N2CCOCC2)N1c1cccc(Cl)c1	33	-	-	-	-	-
COc1ccc(CC(=O)N(C)CC(=O)Nc2c(C)cccc2C)cc1S(=O)(=O)N1CCOCC1	28	-	-	-	81	-
SMILES	HTR5A inv ag	MOR-DOR inv ag-1	HTR5A ag ctr	MOR-DOR ag	MOR-DOR inv ag-2	HTR5A inv confrm
CCN(CC)c1ccc(/C=N/Nc2ccccc2)c(O)c1	45	-	-	-	-	-
FC(F)Oc1ccccc1NC(=S)NCCc1ccccc1	45	-	-	-	-	-
C/C(CC(=O)Nc1ccccc1-c1ccccc1)=N\NC(=O)COc1ccc(C)cc1Br	-	-	-	-	.	.
Cc1csc2c(N3CCN(C(=O)Nc4ccc(OC(F)(F)F)cc4)CC3)ncnc12	-	-	-	-	.	.
CC(=O)N1CCc2cc(Br)cc(S(=O)(=O)N3CCN(c4ccccn4)CC3)c21	46.4	-	-	-	-	-
Cc1cccnc1CCNC(=O)c1ccc(OC2CCN(Cc3ccccn3)CC2)cc1	-	-	-	-	.	.
CN1CCN(c2ncnc3c2c(-c2ccccc2)cn3-c2ccc(F)cc2)CC1	39	-	-	-	-	-
COc1cccc(NC(=S)N/N=C2/CCCCc3ccccc32)c1	35	-	-	-	-	-
N#CCSc1nnc(-c2ccc3c(c2)OCO3)o1	25	-	-	-	-	-
N#Cc1c(NC(=O)CN2C(=O)c3ccccc3C2=O)oc(-c2ccccc2)c1-c1ccccc1	-	-	-	-	.	.
COc1ccc(S(=O)(=O)Nc2cccc3c2O[C@H](CN(C)S(=O)(=O)c2ccc(F)cc2)[C@H](C)CN([C@H](C)CO)C3=O)cc1	39.0	-	-	-	-	-
CCN(CC)CCOCCOC(=O)C1(c2ccccc2)CCCC1	-	-	-	-	.	.
S=c1[nH]cc(-c2ccc(Cl)cc2)n1Cc1ccccc1	31	-	-	-	-	-
COc1cc(/C=C/C(=O)c2ccc(O)cc2)ccc1OCC#N	48.0	-	-	-	-	-
Cc1onc(-c2ccccc2)c1C(=O)Nc1nnc(N2CCCCCC2)s1	25	-	-	-	-	-
COc1cccc(C(=O)/C=C/c2ccc(OCC#N)c(OC)c2)c1	-	-	-	-	.	.
Cc1cccc2sc(N(CCCN3CCOCC3)C(=O)CS(=O)(=O)c3ccc(F)cc3)nc12	-	-	-	-	.	.
Cc1ccc(S(=O)(=O)N(C)CC(=O)NCCCn2nc(C)cc2C)cc1	-	-	-	-	.	.
CC(=O)c1ccc(NC(=O)CNCC(c2ccccc2)N(C)C)cc1 (configuration not stated)	-	-	-	-	.	.
CCOc1ccc(CCNC(=O)c2ccc(C)c(S(=O)(=O)N3CCOCC3)c2)cc1OCC	-	-	-	-	.	.
Cc1ccccc1Nc1nc(N)nc(C)c1Br	-	-	-	-	.	.
COCCCNC(=O)c1ccc2c(=O)n(Cc3ccc4c(c3)OCO4)c(=S)[nH]c2c1	57	-	-	-	-	-
O=C(CSC1=N/C(=C/c2ccc(Cl)c(Cl)c2)C(=O)N1c1ccccc1F)NC1CC1	37	-	-	-	-	-
CSc1ccc(/C=C/c2ccc3cccc(O)c3n2)cc1	23.6	-	-	-	-	-
Cc1cccc(NC(=O)CNC(=O)c2cccs2)n1	31	-	-	-	-	-
SMILES	HTR5A inv ag	MOR-DOR inv ag-1	HTR5A ag ctr	MOR-DOR ag	MOR-DOR inv ag-2	HTR5A inv confrm
COCCCNc1nc2nonc2nc1N(C)CC1CCCN1C (configuration not stated)	-	-	-	-	.	.
Cc1c(NC2(c3nnnn3-c3ccc(Br)cc3)CCCCC2)c(=O)n(-c2ccccc2)n1C	-	-	-	-	.	.
CC(C)C(=O)NCCc1nc(-c2ccccc2Cl)no1	38	-	-	-	-	-
O=C(NNc1ccc([N+](=O)[O-])cn1)Nc1ccc(N=Nc2ccccc2)cc1	36	-	-	-	-	-
O=[N+]([O-])c1ccc2nc(NN=Cc3ccc(O)cc3)sc2c1	30	-	-	-	-	-
Cc1cc(NC(=O)c2ccccc2C)ccc1NC(=O)c1ccccc1Cl	-	-	-	-	.	.
COc1ccc(CCNCC(O)COc2cccc(Br)c2)cc1 (configuration not stated)	-	-	-	-	.	.
NNc1nc(Nc2ccccc2)nc(N2CCCCC2)n1	35	-	-	-	-	-
COc1ccc(Cl)cc1C(=O)NNC(=O)CSc1nnc2ccccn12	27.0	-	-	-	-	-
CN(C(=O)c1cc2ccccc2o1)c1c(N)n(Cc2ccccc2)c(=O)[nH]c1=O	-	-	-	-	.	.
Cc1ccc(Sc2ccc(NC(=O)CCN3C(=O)NC4(CCCC4)C3=O)cc2)c(C)c1	-	-	-	-	.	.

Screening results: PubChem BioAssay, The Scripps Research Institute Molecular Screening Center
